About 83,000 compounds went through this panel and 20% of them were active in at least one assay; those are over-represented in the sample as a whole.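 Each cell line was grown in a 96-well plate and treated with one concentration of compound for 48 hours. Values below 10 were considered active.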 A number with no mark means an inactive call. Calls of active or inactive are those of the source.
Legend:
Experiment in all cases: NCI-60 one-dose screen, 48 h (100 = growth as untreated, 0 = no growth, -100 = all killed)
Conditions in all cases: 10 µM unless noted
NCI-H23 lung = tested on: NCI-H23 lung
NCI-H226 lung = tested on: NCI-H226 lung
NCI-H322M lung = tested on: NCI-H322M lung
HOP-62 NSCLC = tested on: HOP-62 NSCLC
NCI-H460 lung = tested on: NCI-H460 lung
HOP-92 NSCLC = tested on: HOP-92 NSCLC
NCI-H522 lung = tested on: NCI-H522 lung
A549/ATCC NSCLC = tested on: A549/ATCC NSCLC
786-0 renal = tested on: 786-0 renal
COLO 205 colon = tested on: COLO 205 colon
DU-145 prostate = tested on: DU-145 prostate
K-562 leukemia = tested on: K-562 leukemia
MALME-3M melanoma = tested on: MALME-3M melanoma
MDA-MB-231 breast = tested on: MDA-MB-231 breast
RXF 393 renal = tested on: RXF 393 renal
SF-268 CNS = tested on: SF-268 CNS
SF-295 CNS = tested on: SF-295 CNS
SF-539 CNS = tested on: SF-539 CNS
UACC-257 melanoma = tested on: UACC-257 melanoma
M14 melanoma = tested on: M14 melanoma

Structure (SMILES) | growth (NCI-H23 lung) | growth (NCI-H226 lung) | growth (NCI-H322M lung) | growth (HOP-62 NSCLC) | growth (NCI-H460 lung) | growth (HOP-92 NSCLC) | growth (NCI-H522 lung) | growth (A549/ATCC NSCLC) | growth (786-0 renal) | growth (COLO 205 colon) | growth (DU-145 prostate) | growth (K-562 leukemia) | growth (MALME-3M melanoma) | growth (MDA-MB-231 breast) | growth (RXF 393 renal) | growth (SF-268 CNS) | growth (SF-295 CNS) | growth (SF-539 CNS) | growth (UACC-257 melanoma) | growth (M14 melanoma)
CCOC(=O)Cn1c(=O)c2c3ccccc3n(C)c2n2nnc(-c3ccccc3)c12 | 84.8% | 76.9% | 120% | 106% | 101% | 41.1% | 86.1% | 159% | 98% | 116% | 91.8% | 32.8% | 93.5% | 79.7% | 119% | 91% | 115% | 91.1% | 109% | 88.1%
CC(CN)[C@@H]1CC[C@]2(CO)CC[C@]3(C)[C@H](CC[C@@H]4[C@@]5(C)CCC(N)C(C)(C)[C@@H]5CC[C@]43C)[C@@H]12 (stereo not given in full) | -29.1% (active) | 85.2% | 48.8% | -48.1% (active) | -80% (active) | 70.9% | -50.4% (active) | -89.3% (active) | -63.1% (active) | 32.8% | -87.9% (active) | -55.8% (active) | 74.2% | -68.5% (active) | 53.1% | -60.9% (active) | 56.9% | 42.2% | 78.1% | 11.8%
CC12CCC(/C(=C/NNc3ccc([N+](=O)[O-])cc3[N+](=O)[O-])C1=O)C2(C)C (stereo not given) | 78.1% | 87.1% | 83.6% | 100% | 45.1% | 79.7% | 36.2% | 77.9% | 96.4% | 91.4% | 4.67% (active) | 77.9% | 128% | 66.1% | 64.6% | 77.8% | 85.2% | 102% | 64.4% | 65.5%
COc1cc2c(/C=C3\C(=O)Nc4ccccc43)c(C(=O)O)[nH]c2cc1C | 82.5% | 89.2% | 105% | 92% | 105% | 63.8% | 93.5% | 106% | 108% | 120% | 118% | 103% | 99.5% | 87.9% | 107% | 96.6% | 101% | 101% | 106% | 105%
COc1ccc(/C=C/C(=O)c2ccc(NC(=O)CSc3nnc(-c4cc(-c5ccccc5)nc5ccccc45)n3-c3ccccc3)cc2)cc1 | 93.2% | 102% | 99.6% | 97.3% | 107% | 84.9% | 83.9% | 97.9% | 95.4% | 110% | 94.9% | 88.8% | 98% | 87.3% | 103% | 98.3% | 103% | 97.8% | 105% | 99%
CC1COCC(C)N1C1=C(Cl)C(=O)c2ccccc2C1=O (stereo not given) | 63% | 97.3% | 94% | 99.2% | 104% | 53.4% | 36.3% | 97.1% | 102% | 104% | 97.9% | 0.947% (active) | 75.3% | 67.4% | 61.3% | 90.8% | 102% | 104% | 37.1% | 80.6%
CCOC(=O)C/C(=N\Nc1cc(=O)[nH]c2ccc(Cl)cc12)C(=O)OCC | 95.3% | 98.2% | 91.3% | 101% | 103% | 87.5% | 105% | 100% | 106% | 121% | 106% | 43.9% | 95.8% | 98.8% | 110% | 98.6% | 103% | 98.8% | 105% | 95.5%
COc1ccc(Nc2ncccc2NC(=O)c2cn(Cc3cccc(Oc4ccccc4)c3)nn2)cc1OC | 76% | 92.4% | 83.7% | 88% | 97.4% | 81.6% | 77.1% | 86.7% | 90.5% | 81.4% | 84% | 28.7% | 87.4% | 67.9% | 86.3% | 61.7% | 84.2% | 95% | 92.4% | 72.5%
COc1ccc(-c2cc(C(=O)N3N=C(c4ccc(N)cc4)CC3c3ccccc3)c3ccccc3n2)cc1 (stereo not given) | 56.7% | 77.3% | 47.1% | 30.6% | 18.2% | 34.5% | 23.7% | 39.4% | 37.3% | 10.8% | 21.8% | 19.8% | 54.6% | 62.9% | 51.1% | 51.5% | 6.86% (active) | 13.4% | 47.2% | 17.2%
Cc1cccc(-n2c(C)nc3ccc(N4CCCNC4=O)cc3c2=O)c1 | 98.5% | 96.5% | 103% | 101% | 112% | 95.1% | 96.4% | 102% | 102% | 105% | 109% | 102% | 102% | 106% | 116% | 105% | 101% | 91.9% | 105% | 102%
O=C(CCC(=O)c1nc2ncccc2[nH]1)NN1C(=O)CSC1c1ccc(Cl)cc1 (stereo not given) | 91.4% | 95.9% | 93.5% | 93.9% | 102% | 111% | 83% | 97.3% | 101% | 116% | 103% | 98.2% | 93% | 98% | 103% | 91.2% | 108% | 103% | 105% | 98%
CC(C)CSc1oc(-c2ccccc2)nc1S(=O)(=O)c1ccccc1 | 83.4% | 75.7% | 99% | 94.4% | 97.2% | 45.8% | 70.8% | 79.8% | 87% | 109% | 99.3% | 92.4% | 95.6% | 89.4% | 82.6% | 87.3% | 84.3% | 101% | 92.2% | 98.3%
O=C1NC(=Nc2ccc(O)cc2)S/C1=C\c1cccs1 | 47.4% | 57.4% | 35.3% | 46.7% | 3.62% (active) | -7.99% (active) | 15.5% | 35.4% | 20.2% | 105% | 44.6% | 14.7% | 68.8% | 57.9% | 41.2% | 50% | 34.8% | 16.7% | 70.5% | 34.8%
Cc1cccc(NC(=O)CSc2nc3ccc([N+](=O)[O-])cc3[nH]2)c1 | 69.7% | 71% | 97.2% | 115% | 84.7% | 21% | 61% | 82.7% | 84.8% | 90.1% | 85% | 66.5% | 62.2% | 97.3% | 89% | 87.8% | 62.7% | 87.1% | 70.9% | 79.9%
CCCCCSB(SCCCCC)c1ccccc1 | 99.9% | 102% | 103% | 90% | 112% | 105% | 88.3% | 92.4% | 103% | 106% | 108% | 112% | 101% | 105% | 109% | 98.2% | 105% | 106% | 94.4% | 102%

— PubChem BioAssay (NCI)
